Most compounds without a hit are left out; they make up all but 20% or so of the library.
HCMV antiviral: human cytomegalovirus inhibition; HFF cells, HCMV-luciferase reporter, 72 h; active compounds read low; activity change, negative = inhibition, % at 57.5 µM; 410,000 compounds, 4.5% hits; AID 1259415; in the data active = activity change below about -60%; inconclusive = no clear call, values can overlap the other calls; inactive = above about -39%
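HFF cells seeded 16 h at 37C, treated with compounds, infected with luciferase-reporter HCMV at MOI 1 PFU/cell; luciferase read at 72 h post infection, normalized to buffer-only and Salinomycin controls.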
CHX counter: counter-screen for Shiga toxin inhibitors: cycloheximide protein synthesis inhibition; cell reporter, cycloheximide protein synthesis inhibition counterscreen; max response, %; 300,000 compounds, 12% hits; AID 2314; in the data active = max response mostly above about 13%, no sharp cut-off; inactive = mostly below about 14%; also: read at 38.3 µM for the half of the compounds with a filed dose
Pf growth 48h: P. falciparum growth inhibition at 48 hours (one generation); P. falciparum luciferase growth in erythrocytes, 48 h; Potency, µM (series often up to 28.7 µM), usual class: inhibitors; 310,000 compounds, 5.9% hits; AID 504832
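Read-out is firefly luciferase luminescence from an integrated reporter in P. falciparum, so falling signal marks reduced parasite growth. Infected erythrocytes were at 2% hematocrit and 0.1% parasitemia (final) in Albumax-supplemented RPMI 1640.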
Pf growth 96h: P. falciparum growth inhibition at 96 hour, primary screen for plastid delayed-death inhibitors. P. falciparum luciferase reporter growth, 96 h. Potency, µM (titrated, usually from 28.7 µM), actives largely listed as inhibitors. 320,000 compounds, 6.9% hits. AID 504834
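Two parasite generations (96 h, 37 C, 5% CO2) of compound exposure in infected erythrocytes (0.05% parasitemia, 2% hematocrit). Luciferase-reporter P. falciparum; decreased luminescence indicates inhibited growth, aimed at apicoplast-acting delayed death.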
Shiga inhibitor: Shiga toxin inhibition; Vero cells, Shiga toxin protein synthesis inhibition reporter; inhibition, % at 38.7 µM; 290,000 compounds, 9.2% hits; AID 2315; in the data active = inhibition mostly above about 28%, no sharp cut-off; inactive = mostly below about 43%
Numbers stand for hits; 0 = inactive; ? = inconclusive; - = not tested or not shown; + = active, no number. Unless noted, calls follow the shape of the dose curve; as a rule, active = well fitted inhibition curve with a large enough effect; inconclusive = small, poorly fitted or top-dose-only effect, or another doubt; inactive = no such curve, though single readings can be large or run the other way.

SMILES	HCMV antiviral	CHX counter	Pf growth 48h	Pf growth 96h	Shiga inhibitor
Cc1cc(C)cc(Oc2nc(-c3ccccc3)cc(C)c2S(C)(=O)=O)c1	0	0	-	?	0
CN(C(=O)COC(=O)c1n[nH]c2ccccc12)c1ccccc1	0	27	0	0	0
COc1ccc(Cl)cc1NC(=O)CSc1cc(C)[nH]c(=O)n1	0	-	-	-	-
COC(=O)[C@@]1(Cc2ccccc2)[C@H]2C(=O)N(C)C(=O)[C@H]2[C@H]2CN(C)C(=NCc3ccccc3)N21	0	-	-	-	-
COc1ccc(OC)c(CNC(=O)c2ccc(NC(=O)c3nsc4ccccc34)cc2)c1	0	-	-	-	-
COc1ccc(-c2nc(CN3CCC(C(=O)NCc4ccc(F)cc4)CC3)c(C)o2)cc1OC	0	-	-	-	-
CCc1cc(=O)oc2cc(C)cc(OCC(=O)N3CCC(C(=O)NC(C)C)(c4ccccc4)CC3)c12	0	0	10µM	10µM	0
Cn1c(=O)c2c(nc(NCCCCO)n2Cc2ccccc2Cl)n(C)c1=O	0	-	-	-	-
COc1cc(C)c(C)cc1S(=O)(=O)N1CCN(Cc2ccccc2)CC1	-62.2	0	?	0	0
CC(C)(C)c1ccc(OCc2ccc(C(=O)Nc3cccnc3)o2)cc1	0	75	?	0	157
Cc1ccc(C)n1C1C(=O)N(C)c2ccc(F)cc21 (stereo unspecified)	0	-	-	-	-
O=S(=O)([N-]c1nc2ccccc2nc1-[n+]1ccccc1)c1ccc(Cl)cc1	-62.2	0	0	0	0
CCC(Oc1ccccc1)C(=O)Nc1cc(Cl)ccc1-n1cncn1 (stereo unspecified)	0	-	4.1µM	12µM	-
COc1ccc(-c2c(-c3ccsc3)oc3ccc(N4CCOCC4)cc23)cn1	0	-	-	-	-
COc1ccccc1CC(=O)N1CCCc2cc(C)ccc21	0	0	0	0	0
CS/C(N)=N/N=C/c1cc(Br)cc(Br)c1O	0	17	?	?	65
O=[N+]([O-])C(=C1SCCS1)C(=C(Cl)Cl)N1CCCCC1	0	0	0	0	0
O=C(c1cc2cc(F)ccc2[nH]1)N(Cc1cccnc1)CC1CCCN(C2CCCCC2)C1 (stereo unspecified)	0	0	2.62µM	?	0
CCC(=O)NC(=S)Nc1ccc(NC(=O)c2cc3ccccc3o2)c(OC)c1	?	0	0	?	30
Cc1ccc(C(=O)N(Nc2nc3ccccc3s2)C(=O)c2ccc(C)cc2)cc1	0	10	0	?	0
Cc1ccc(NCc2ccc(O)c3ncccc23)cc1	0	16	0	0	0
Cc1cc(=O)[nH]c(N=N/C(=N/Nc2ccc(O)cc2)c2ccccc2)n1	0	49	?	-	100
Cc1cc(C)n(CC(=O)c2cccc(N)c2)n1	0	0	0	0	0
O=C(Nc1cccc(NC(=O)c2ccc(-c3cccc(Br)c3)o2)c1)c1ccco1	0	58.4	?	0	72.9
O=C(Nc1ccccc1C(=O)N/N=C/c1ccco1)c1ccccc1	0	0	0	0	+
SMILES	HCMV antiviral	CHX counter	Pf growth 48h	Pf growth 96h	Shiga inhibitor
O=C(/C=C/c1ccc(Cl)cc1)c1cccnc1	0	0	-	?	0
CCOc1cc(/C=C/c2ccc3cccc([N+](=O)[O-])c3n2)ccc1OCC(=O)N(C)C	-109	0	?	?	0
O=C(N/N=C\c1ccc(CNS(=O)(=O)c2ccc(Cl)cc2)o1)C(=O)Nc1ccc(Oc2ccccc2)cc1	-99.4	0	0	0	0
COc1cc(CNCC(C)C)c(Br)cc1OCC(=O)NCc1ccccc1	0	0	0	?	0
CC(=O)Nc1cccc(OCC(=O)NCCC2=CCCCC2)c1	0	23	0	0	29
Cc1ccc(NC(=S)Nc2ccc3nc(-c4ccccn4)c(-c4ccccn4)nc3c2)cc1C	-	16.2	0	0	0
CCC(C)NC(=O)CN(c1ccc(OC)cc1)S(=O)(=O)c1ccccc1 (stereo unspecified)	0	0	0	?	0
COc1ccc2c(c1)C[C@]1(C)c3ccccc3C(=O)N(Cc3ccccc3)[C@H]21	0	-	-	-	-
CCCc1cnc(N2CCN(S(C)(=O)=O)CC2)nc1	0	23.2	?	0	0
O=C1CCCC(=O)C1C(=O)c1ccc(C(F)(F)F)cc1[N+](=O)[O-]	0	-	-	-	-
CCCCOc1ccc(C(=O)Nc2nc3c(s2)CC(C)CC3)cc1 (stereo unspecified)	0	-	-	-	-
Cn1c(-c2ccccc2)c(Sc2ccccc2)c2cc(-c3ccc4cc[nH]c4c3)ccc21	0	-	-	-	-
O=C(Nc1cccc2cccnc12)c1ccc(F)cc1	0	35	-	-	64
CC1C(=O)C(C)(C)C(=O)OC1c1ccc([N+](=O)[O-])cc1 (stereo unspecified)	-104	0	0	0	0
CCc1ccccc1Nc1ncnc2c1nc1n2CCCC1	0	-	-	-	-
COC(=O)c1cc(S(=O)(=O)N2CCCCCC2)cn1C	0	0	0	0	0
CN1CCN(CC#CCOc2ccc(Cl)cc2)CC1	0	21	0	0	-
COc1ccc(C=O)cc1CSc1ccccn1	0	11	0	0	0
O=C(Nc1ccc2ncccc2c1)c1cccc(Br)c1	0	39	0	0	47
O=C(NC12CC3CC(CC(C3)C1)C2)c1cccc(OC(F)F)c1	0	42	?	0	72
O=C(c1c(F)cccc1F)N1CCCC(c2nc(-c3cccs3)no2)C1 (stereo unspecified)	0	0	0	8.3µM	131
COc1ccc(CNC(=O)C(=O)c2cn(CC(=O)N3CCCC3)c3ccccc23)cc1	0	18	0	?	0
CCCOc1ccc(C(=O)NCC(c2cccs2)N(C)C)cc1OC (stereo unspecified)	0	0	0	0	0
Cc1ccc(NC(=O)Cn2nc(N3CCN(c4ccccc4)CC3)ccc2=O)cc1F	0	-	-	-	-
COc1ccc(NS(=O)(=O)c2cc(NC(=O)C3CCCO3)ccc2N2CCCCC2)cc1 (stereo unspecified)	-64.1	0	5.22µM	?	0
SMILES	HCMV antiviral	CHX counter	Pf growth 48h	Pf growth 96h	Shiga inhibitor
CCOc1ccccc1CNC(=O)c1cccn1-c1nnc(N2CCCC2)s1	0	-	-	-	-
CC(C)Oc1ccc(C(=O)Nc2ncn[nH]2)cc1	0	0	0	10µM	0
COC(=O)c1ccc(Nc2ncnc3c2cnn3C)cc1	0	-	-	-	-
Cc1c(/C=N/N=C2\CCC3C4CCc5cc(O)ccc5C4CCC23C)cnn1C (stereo unspecified)	0	0	?	-	0
C/C(=N\NC(=O)c1c(Br)c(C)nn1C)c1cccc(NC(=O)c2ccccc2F)c1	0	20.7	0	0	66.2
Cc1ccc(C)c(NC(=O)C2CCCN(c3nc4ccccc4s3)C2)c1 (stereo unspecified)	0	-	-	-	-
O=C(NCC(O)COc1ccc([N+](=O)[O-])cc1)Nc1ccccc1 (stereo unspecified)	0	30	0	0	34
COc1ccc(Cc2noc(CN(C)CCc3ccccc3)n2)cc1OC	0	0	?	?	0
O=C(NCc1ccccc1)c1nc(S(=O)(=O)Cc2ccccc2)ncc1Cl	-78	27	0	?	0
C=CCNc1ncnc2sc(SC)nc12	?	0	0	0	0
O=C(COc1ccc(Cl)cc1)Nc1ccccc1Cl	0	49.2	?	?	75.9
CCN(CC)S(=O)(=O)c1ccc(C(=O)NCC2CCCCC2)cc1	0	0	0	?	0
CCCCCCSc1ccc(-c2nc3cc(C)ccn3c2NC2CCCCC2)cc1	0	-	-	-	-

Screening results (PubChem BioAssay)
